# Source: PubChem BioAssay
# A549 tox: Nrf2 qHTS screen for inhibitors: counterscreen for cytotoxicity; Potency, µM (doses to about 46 µM), for inactives: at the highest dose activity change, negative = cytotoxicity, hits mostly inhibitors; A549 ARE-Fluc cells, CellTiter-Fluor viability, 18-24 h; hit rate 0.16% among 390,000; AID 504648, 2011; further: on the % scale 0 is the no-effect control and ±100 the full control effect
#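 Cytotoxicity counterscreen: CellTiter-Fluor fluorescence was measured in A549 ARE_Fluc cells after 18-24 h of compound exposure in a concentration series. The subsequent BugLite luminescent read reports ARE-luciferase activity.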
# mIDH1 inhibitor: qHTS for Inhibitors of mutant isocitrate dehydrogenase 1 (IDH1): qHTS; Isocitrate dehydrogenase [NADP] cytoplasmic (Homo sapiens), O75874; IDH1-R132H enzyme, NADPH consumption, diaphorase/resazurin fluorescence; Potency, µM (series often up to 76.6 µM), without a hit: top-dose activity change, negative = inhibition, actives largely listed as inhibitors; hit rate 0.093% among 390,000; AID 602179, 2012; further: on the % scale 0 is the no-effect control and ±100 the full control effect; nearly all actives have a fitted effect of over 65% in size
# Target sequence (O75874 whole entry R132H, stated change not applied): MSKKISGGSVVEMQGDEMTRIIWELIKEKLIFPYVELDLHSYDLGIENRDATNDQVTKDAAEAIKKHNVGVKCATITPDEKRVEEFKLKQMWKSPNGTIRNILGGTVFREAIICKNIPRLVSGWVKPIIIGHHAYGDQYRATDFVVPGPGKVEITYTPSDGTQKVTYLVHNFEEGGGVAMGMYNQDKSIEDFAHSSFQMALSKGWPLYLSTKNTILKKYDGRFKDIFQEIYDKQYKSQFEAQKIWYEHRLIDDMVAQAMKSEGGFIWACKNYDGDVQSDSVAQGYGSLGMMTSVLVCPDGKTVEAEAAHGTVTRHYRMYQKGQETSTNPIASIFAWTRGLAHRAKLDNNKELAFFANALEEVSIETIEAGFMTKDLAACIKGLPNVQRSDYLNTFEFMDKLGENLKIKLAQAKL
#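 IDH1-R132H (0.5 ug/mL) preincubated 30 min with compound, then NADPH (0.016 mM) and alpha-KG (2 mM) added; 80 min at RT, pH 7.5. Remaining NADPH coupled via diaphorase/resazurin to fluorescence (540/590 nm); concentration-response curves normalized to no-enzyme control.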
# Nrf2 activator: qHTS of Nrf2 Activators | hit rate 0.31% among 410,000 | Potency, µM (highest dose often 46.1 µM), inactives show at the top dose activation, hits mostly activators | AREc32 ARE-luciferase reporter (MCF7-derived line), luminescence, 24 h; further: % of control where 0% means no effect; nearly all actives have a fitted effect of over 65% in size
#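 AREc32 cells carrying an ARE-driven firefly luciferase, 1000 cells/well in OPTI-MEM with 5% FBS, dosed after overnight attachment and incubated 24 hr at 37 deg C. Steady-Glo luminescence read after 30 min at RT.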
# Nrf2 inh: Nrf2 qHTS screen for inhibitors; A549 ARE-Fluc reporter, luciferase luminescence, 18-24 h; hit rate 2.1% among 360,000; AID 504444, 2011; Potency, µM (highest dose often 46 µM), without a hit: top-dose activity change, negative = inhibition, usual class: inhibitors; further: on the % scale 0 is the no-effect control and ±100 the full control effect; nearly all actives have a fitted effect of over 60% in size
#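 Nrf2 activity is the BugLite luminescence, read 15 min after reagent at room temperature, following CellTiter-Fluor cytotoxicity readout (30 min, 37C). Compound titrations were applied for 18-24 h to 5000 A549 ARE_Fluc cells/well in 5% FBS OPTI-MEM.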
# ELG1 repair inh: qHTS screen for small molecules that inhibit ELG1-dependent DNA repair in human embryonic kidney (HEK293T) cells expressing luciferase-tagged ELG1; HEK293T ELG1-luciferase reporter, luminescence, 16 h; DNA damage induced by 5-fluorouridine; Potency, µM (series often up to 46.1 µM), inactives show at the top dose activity change, negative = inhibition, usual class: inhibitors; hit rate 2.3% among 330,000; further: on the % scale 0 is the no-effect control and ±100 the full control effect; nearly all actives have a fitted effect of over 55% in size
#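 DMSO vehicle served as the neutral condition. Each well held 2,000 cells given 5-fluorouridine plus compound; after 16 hr at 37 °C/5% CO2, ONE-Glo was added and luciferase measured 30 min later.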
# * hit, by the source's call; ? = inconclusive; . = not tested or not shown. In the library only some 3.8% were active in any assay of this set; here they are far more common. The call rests on the fitted dose curve; in most records, active means well fitted curve in the direction sought with a large enough effect; inconclusive means small, poorly fitted or top-dose-only effect, or another doubt; inactive means no such curve, though single readings can be large; an effect the other way counts as inactive or inconclusive. Potency means the concentration at half of the fitted maximal effect.
SMILES,A549 tox,mIDH1 inhibitor,Nrf2 activator,Nrf2 inh,ELG1 repair inh
Brc1cccc(-c2nnn3c2nc(NCc2ccc4c(c2)OCO4)c2ccccc23)c1,4%,0%,4%,10%,.
O=C(Cc1ccccc1)N1CCN(c2ccc([N+](=O)[O-])cc2)CC1,-21%,-10%,0%,26µM*,?
Cc1ccc(O)c(NC(=O)c2noc3c2CCCCC3)c1,1%,2%,?,11%,?
COc1ccccc1C(=O)Nc1ccc(S(=O)(=O)N2CCCCC2c2cccnc2)cc1 (stereo not given),-20%,-3%,1%,16µM*,23µM*
Cc1sc2ncnc(SCC(=O)c3cccs3)c2c1C,-15%,-3%,14µM*,?,?
COc1ccccc1C1=Nn2c(nnc2-c2cccc(OC)c2OC)SC1,8%,.,.,-7%,.
Cc1ccc(S(=O)(=O)C2(C(=O)N3CCN(c4cc(C)ccc4C)CC3)CC2)cc1,-1%,2%,-1%,-14%,26µM*
CN1C(=O)c2ccccc2Sc2ccc(NC(=O)c3ccccc3F)cc21,-1%,-7%,8%,.,.
COc1ccc(N(C(=O)CCl)C(C(=O)NC2CCCCC2)c2cccnc2)cc1 (stereo not given),-15%,3%,?,-12%,21µM*
COc1cc(NC(=O)c2ccc(C(C)(C)C)cc2)c(OC)cc1NC(=O)CN1CCCCC1,-16%,8%,0%,20%,?
COc1ccccc1/C=N/NC(=O)CC(=O)NCCc1ccccc1,12%,13%,1%,0%,.
Cc1nc(-c2cccc(NC(=O)c3ccc(-n4cccn4)cc3)c2)cs1,-7%,-4%,1%,15µM*,?
CCCCCc1ccc(S(=O)(=O)Nc2cc(C)ccn2)cc1,-7%,4%,0%,?,10µM*
O=C(NC1CCCC1)C(c1ccncc1)N(C(=O)c1csnn1)c1ccccc1 (stereo not given),0%,-2%,0%,8%,5%
CCN(C(=O)CN1C(=O)S/C(=C\c2cccc(OC)c2)C1=O)C1CCS(=O)(=O)C1 (stereo not given),3%,1%,10%,?,13%
O=C(NC1CCCCC1)C(c1ccccc1)N(Cc1ccco1)C(=O)c1csnn1 (stereo not given),-18%,-4%,0%,4%,-8%
CC(CNC(=O)Cn1ccc2cc(S(=O)(=O)N3CCCCCC3)ccc21)c1ccccc1 (stereo not given),-1%,0%,-1%,21µM*,.
O=C(N/N=C/C(Cl)=C\c1ccccc1)c1cnccn1,8%,2%,16µM*,?,?
O=C(Nc1ccc(Cl)c(Cl)c1)Nc1cc(C(=O)NC2CC2)ccc1Cl,.,.,.,.,26µM*
Cc1nn(C(C)C(=O)N2CCN(c3ccc(Cl)cc3)CC2)c(=O)c2cc3occc3n12 (stereo not given),-13%,3%,3%,21µM*,.
COc1cc(OC)c(N(C)S(=O)(=O)c2cccc(C(=O)OCc3c(C)noc3C)c2)cc1Cl,-9%,4%,3%,?,18µM*
O=C(CSc1nc2nn(-c3ccccc3)c(=O)c-2c2n1CCCCC2)c1ccc(O)c(O)c1,-5%,1%,-1%,-30%,18µM*
Cc1ccc(-c2n[nH]c3c2C(c2cccc(O)c2)N(c2ccc(C(=O)O)cc2)C3=O)cc1 (stereo not given),0%,7%,0%,2%,2%
CCOCc1cc(CN2CCN(c3ccccc3OC)CC2)c(O)c2ncccc12,1%,.,0%,?,.
Cc1ccccc1/C=C1\Oc2ccccc2C1=O,-5%,18%,13µM*,7%,?
SMILES,A549 tox,mIDH1 inhibitor,Nrf2 activator,Nrf2 inh,ELG1 repair inh
Cc1ccc(Cc2nc3ccccc3nc2SCC(=O)N2CCCCC2)cc1,-14%,7%,0%,.,.
O=[N+]([O-])c1ccc(CN2CCCCCC2)cc1,0%,2%,0%,7%,-2%
CCCN1C(C(=O)c2ccccc2)=C(OC(=O)COc2ccccc2)c2ccccc2S1(=O)=O,?,-13%,-2%,23µM*,.
COc1ccc(OC)c(-c2csc(NC(=O)Cc3ccccc3OC)n2)c1,-1%,2%,2%,-17%,-9%
CCCCOC(=O)CCc1nc2ccccc2[nH]c1=O,1%,7%,-1%,-11%,29µM*
Cc1ccccc1C(=O)NC(C(=O)Nc1nc2c(s1)CCCC2)C(C)C (stereo not given),1%,1%,1%,-14%,21µM*
COc1ccc(OC)c(-c2cc(C(=O)Nc3c(C)nn(Cc4ccccc4C)c3C)no2)c1,-7%,1%,0%,.,26µM*
COCCNc1nc2c(c(=O)n(C)c(=O)n2C)n1Cc1cccc(C(F)(F)F)c1,-20%,9%,1%,16µM*,-13%
O=C(N/C=N/OCc1ccc(Cl)cc1Cl)NOCc1c(Cl)cccc1Cl,-19%,2%,0%,26µM*,.
Cc1cc[n+](CC(=O)c2ccccc2)c2ccccc12,-3%,0%,0%,-14%,-7%
Cc1cc(C)c(C(=O)N2CCC(N3CCC(C(=O)NC(C)C)CC3)CC2)o1,2%,1%,0%,1%,3%
Cc1ccc(S(=O)(=O)Nc2ccc(Br)cc2C(NCC(=O)O)c2ccccc2)cc1 (stereo not given),-8%,2%,0%,-17%,5%
CCN(CC)Cc1c(NC(=O)c2ccccc2)sc(C)c1C,12%,-10%,11µM*,21%,?
Cc1nn(Cc2ccccc2Cl)c2sc(C(=O)Nc3ccccc3N3CCOCC3)cc12,-8%,5%,0%,-17%,23µM*
COc1ccccc1-c1cc(C(F)(F)F)nc(S(=O)(=O)CCCC(=O)Nc2cccnc2Cl)n1,?,-1%,-3%,21µM*,?
O=C(c1ccc(N2CCN(C(=O)c3ccccc3Br)CC2)cc1)c1cccc(F)c1,-22%,0%,0%,21µM*,?
O=C(NC1CCN(Cc2ccc(Cl)cc2Cl)CC1)c1ccccc1,-1%,-4%,0%,?,13µM*
Nc1ccccc1SC(CC(=O)c1ccccc1)c1ccc([N+](=O)[O-])cc1 (stereo not given),.,11%,?,.,.
CC(/C=C/c1ccc(N(C)C)cc1)=N\N=C1\NC(=O)CC(C(=O)Nc2ccccc2)S1 (stereo not given),-28%,1%,4%,-22%,?
CCc1ccc(S(=O)(=O)N2CCN(C(=O)c3cccnc3)CC2)cc1,0%,13%,0%,?,-5%
O=[N+]([O-])c1ccc(C(O)CSC(=S)N2CCCCC2)cc1 (stereo not given),1%,0%,8%,7%,?
